# Glyco luc inh: blocks N-linked glycosylation in D54 reporter cells; actives 0.23% (n = 360,000); D54 ERlucT glycosylation luciferase reporter, 24 h; percent of 100 nM tunicamycin response; reporter increase, % at 12.5 µM;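 active = mean luciferase reporter signal, scaled so untreated is 0 and the glycosylation-blocking control 100, at or above a set limit in every replicate; inconclusive = mean reaches the limit but not every replicate does; inactive = mean below the limit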;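 note: luciferase carries N-glycosylation sites so blocking glycosylation raises the light; 0% = median of neutral control wells and 100% = median of 100 nM tunicamycin wells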
# PfHsp90 set2: growth inhibition of yeast expressing Plasmodium Hsp90. S. cerevisiae expressing PfHsp90, BacTiter-Glo ATP, 48 h; yeast lacking PDR1 and PDR3 efflux regulators. actives 0.32% (n = 310,000). inhibition, % at 9.4 µM;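 active = every replicate shows inhibition above about 80%, whatever the replicate mean, limit read from the data; inconclusive = mean inhibition reaches the set limit but some replicate falls short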;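 note: 0% = DMSO neutral controls and 100% = 20 µM radicicol positive controls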
# MITF act: MITF TRPM1 promoter activation in melanoma cells | actives 0.75% (n = 300,000) | activation, % at 12.5 µM | SK-MEL-5 TRPM1-promoter luciferase, 24 h; % of positive control, neutral wells = 0;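 active = mean activation of at least 80% with every replicate also reaching 80%; inconclusive = mean reaches 80% but some replicate falls short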;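 note: 0% = neutral control wells and 100% = parthenolide positive control wells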
# Vif imaging: inhibitors of HIV Vif; AID 602346; inhibition, % at 7.49 µM; HEK293T cells, Vif self-association by quenched fluorescence, imaging, 24 h; actives 0.35% (n = 340,000); in the data active = inhibition above about 50%, passing the limit was not always enough; inconclusive = no clear call, values can overlap the other calls; inactive = below about 31%
# esBAF inh: inhibitors of esBAF chromatin remodeling in mouse ES cells | Bmi1-luciferase knock-in reporter, 24 h; 100% = twice the neutral-well signal | reporter increase, % at 12.5 µM | actives 2% (n = 350,000); in the data active = activation above about 40%; inconclusive = no clear call, values can overlap the other calls;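 note: 0% = median of the plate's neutral control wells and 100% = double that signal; a rise in the Bmi1 reporter signal indicates esBAF inhibition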
# Wnt act: activators of Wnt/beta-catenin signaling; Wnt/beta-catenin reporter cell assay, activator, plate reader; activation, % at 9.35 µM; actives 1.2% (n = 300,000); in the data active = activation above about 30%, passing the limit was not always enough; inconclusive = no clear call, values can overlap the other calls;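 note: 0% = neutral control wells and 100% = positive control wells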
# esBAF Ring1 qPCR: de-represses Ring1 in mouse ESCs, confirming esBAF inhibition; shares compounds with esBAF inh; mouse ESC E14, Ring1 mRNA RT-qPCR fold change; fold change at 33 µM; 550 tested, under 10 active; AID 743176;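 active = Ring1 gene expression raised more than 2-fold over untreated cells in both replicates at either tested dose; inconclusive = only one replicate above 2-fold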;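 note: Ring1 transcript normalised to actin housekeeping signal by TaqMan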
# esBAF Fgf4 qPCR: confirmation of esBAF inhibitors: Fgf4 repression in mouse ESCs; AID 743177; shares compounds with esBAF inh; mouse ESC E14, Fgf4 mRNA qPCR fold change; hits give low values; Fgf4 expression fold change at 33 µM; actives 4% (n = 550);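 active = Fgf4 expression under 0.8 fold of control in both repeat measurements at one or both tested doses; inconclusive = under 0.8 fold in just a single repeat measurement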;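 note: Fgf4 transcript normalised to actin in duplex TaqMan qPCR; cells exposed to compound for 24 h before lysis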
# Bmi1 derepress: confirmation of esBAF inhibitors: Bmi1 de-repression in mouse ESCs; shares compounds with esBAF inh; fold change at 33 µM; 550 tested, under 10 active; mouse ESE14 ES cells, Bmi1 mRNA qPCR fold; hits give high values;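 active = Bmi1 expression fold change above 6 at either tested concentration, seen in replicate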;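 note: higher fold means more Bmi1 de-repression and stronger esBAF inhibition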
# A549 cytotox: cytotoxicity in A549 cells. shares compounds with esBAF inh. plate reader. cell viability change % (negative = cytotoxic), % at 25 µM, hits read low. 550 tested, under 10 active. AID 743188; call rule not given here
# HepG2 tox SP: cytotoxicity in HepG2 cells; activity change, negative = inhibition, % at 25 µM; plate reader; hits give low values; shares compounds with esBAF inh; actives 4% (n = 550); in the data active = activity change below about -50%
# HEK293 tox SP: cytotoxicity in HEK293 cells; shares compounds with esBAF inh; plate reader; activity change, negative = inhibition, % at 25 µM, hits read low; actives 3% (n = 550); AID 743190; in the data active = activity change below about -38%, passing the limit was not always enough
# * = called active by the depositor; ? = inconclusive; . = no result given. Hits are enriched below; roughly 3% of the tested compounds scored in any of these assays.
SMILES,Glyco luc inh,PfHsp90 set2,MITF act,Vif imaging,esBAF inh,Wnt act,esBAF Ring1 qPCR,esBAF Fgf4 qPCR,Bmi1 derepress,A549 cytotox,HepG2 tox SP,HEK293 tox SP
CNc1cncc(-c2cccc(OC)c2F)n1,-1.8,.,.,-8.2,63.3*,16.7,1.18,?,1.41,-2.5,-8.0,4.3
COc1cc2[nH]c(C(=O)N3CCc4ccccc43)cc2c(OC)c1OC,6.6,4.2,42.7,-3.4,58.1*,19.1,0.939,1.15,2.14,4.1,0.9,-3.8
Cn1c(COc2ccccc2)nc2ccccc21,2.2,-4.4,.,0.7,57.2*,42.3*,1.04,0.894,1.52,-19.7,-23.4,-20.8
COc1ccc(NC(=O)c2cc(-c3ccccc3OC)on2)cc1,14.2,.,8.8,6.7,12.6,.,.,.,.,.,.,.
CC1=NNC(=O)C1CCC(=O)N/N=C/C=C/c1ccccc1 (stereo unspecified),-0.6,4.6,3.6,-2.2,.,-0.3,.,.,.,.,.,.
Cc1ccc(C)c(OCc2cc(C(=O)N3CCC(N4CCCC(O)C4)CC3)no2)c1 (stereo unspecified),5.5,-9.1,9.5,-2.5,0.8,0.5,.,.,.,.,.,.
CCCC(=O)Nc1ccc2c(c1)OC[C@@H](C)N(Cc1ccccc1F)C[C@H](C)[C@@H](OC)CN(C)C2=O,.,.,.,.,-3.3,.,.,.,.,.,.,.
Cc1noc(C)c1C(=O)Nc1nc2ccccc2s1,2.7,.,74.7,-0.5,72.1*,7.9,1.26,1.11,1.58,-19.1,7.9,-28.5
CCCC(=O)N1CCN(c2nc3ccc(Br)cc3s2)CC1,0.7,20.9,67.4,-5.9,66.0*,-0.2,0.955,0.893,1.43,-5.8,-13.8,-34.3
CS(=O)(=O)N1CCCCC1c1cc(C(=O)Nc2cccc(C#N)c2)no1 (stereo unspecified),0.1,.,.,7.1,11.4,-0.9,.,.,.,.,.,.
O=c1c2ccccc2oc2cc(-c3ccc4cc[nH]c4c3)ccc12,3.3,1.0,129.2*,1.5,70.5*,37.6*,1.32,0.921,1.61,-3.0,0.1,8.9
Cc1ccc(NC(=O)CN2C(=O)N/C(=C/c3ccccc3OCc3cccc(C(=O)O)c3)C2=O)cc1,1.7,-38.9,59.2,7.7,39.5,11.3,1.18,0.838,1.22,-8.0,-0.2,-7.0
COc1ccc(CN(C)C[C@@H]2OCCCC[C@@H](C)Oc3ccc(NC(=O)NC4CCCCC4)cc3C(=O)N([C@H](C)CO)C[C@H]2C)cc1,.,.,.,.,-4.8,.,.,.,.,.,.,.
CC1CCN(C(=O)CCc2nnc(-c3ccccc3)o2)CC1,-1.1,-4.0,23.8,8.8,74.1*,?,0.944,0.94,1.34,-2.6,-10.0,-5.8
c1ccc(-c2cnnc(N3CCCCC3)n2)cc1,-4.5,9.2,85.8*,-3.9,55.0*,20.4,1.23,0.937,1.63,-6.3,-19.2,-2.9
ClCCn1cnc2c(SCc3ccccc3)ncnc21,-13.4,.,138.1*,1.9,58.8*,11.3,1.05,?,2.18,-38.9,-16.2,-52.8*
CC(=O)Nc1nc(-c2ccc(-c3ccccc3)cc2)cs1,-0.8,.,.,.,67.6*,40.1*,0.95,0.894,1.46,-11.6,-35.0,0.5
COc1ccccc1NC(=O)C(=O)NCCC1CCCCN1S(=O)(=O)c1ccccc1 (stereo unspecified),-3.6,-7.0,-10.6,-4.1,-5.1,-0.4,.,.,.,.,.,.
C/C=C/C(=O)Nc1cccc(C2=NOC3(C2)C[C@@H](C(N)=O)N(C(=O)c2cc([N+](=O)[O-])cc([N+](=O)[O-])c2)C3)c1 (stereo partly specified),-0.5,-7.0,-13.7,.,-4.2,4.7,.,.,.,.,.,.
Cc1ccnc(N2CCCC(C(=O)Nc3ccc(C)c(C)c3)C2)n1 (stereo unspecified),-1.5,-9.4,-13.4,-9.7,12.2,7.0,.,.,.,.,.,.
O=C(CNC(=O)c1sc2ccccc2c1Cl)NCc1ccccc1,4.0,-13.6,16.6,.,.,-0.1,.,.,.,.,.,.
O=C1CC[C@@H](CN(Cc2ccccn2)Cc2nc(-c3ccc(C(F)(F)F)cc3)no2)N1,1.3,-5.4,-3.6,-4.3,-8.5,-3.1,.,.,.,.,.,.
CCc1c(C(=O)OCc2ccccc2)[nH]c(C)c1C,-0.4,-7.8,59.4,2.8,53.1*,0.3,1.03,0.89,2.19,-4.6,-25.0,-6.1
O=C(N/N=C/c1cnc2ccccc2n1)c1cccc(F)c1,-0.3,.,49.0,-9.7,59.6*,8.6,1.11,1.07,1.28,3.8,4.3,2.8
COc1cc(-c2c(NC(=O)c3ccco3)oc3ccc(Cl)cc3c2=O)cc(OC)c1OC,1.7,.,.,-3.5,12.0,-2.9,.,.,.,.,.,.
SMILES,Glyco luc inh,PfHsp90 set2,MITF act,Vif imaging,esBAF inh,Wnt act,esBAF Ring1 qPCR,esBAF Fgf4 qPCR,Bmi1 derepress,A549 cytotox,HepG2 tox SP,HEK293 tox SP
CC1CCc2c(sc(NC(=O)c3cccn3C)c2C(N)=O)C1 (stereo unspecified),0.8,-2.6,37.0,-11.7,70.9*,8.0,1.07,1.02,1.52,-11.4,-17.4,-19.5
CN(C)c1ccc(C=Cc2nccc3ccccc23)cc1,-3.0,.,.,.,70.1*,3.3,1.46,1.07,4.22,-47.7,-74.5*,-63.1*
O=C(COc1ccc(/C=N/NC(=O)c2cc3ccccc3o2)cc1Br)Nc1ccccc1,61.8*,-11.1,-92.9,.,?,.,0.857,?,5.08,-121.3*,-75.3*,-121.0*
Cc1c(C(=O)OC(C)C)[nH]c2c1C(=O)CC(C)(C)C2,-1.5,12.3,-6.8,-6.4,0.6,-2.5,.,.,.,.,.,.
N#Cc1ccc(C=NN2CCCCCC2)cc1,-2.5,.,53.0,2.0,69.2*,47.6*,1.28,?,1.59,-8.2,-7.1,-14.3
COc1cc(NC(=O)C2Cc3ccccc3CN2S(C)(=O)=O)cc(OC)c1 (stereo unspecified),-0.3,-6.5,-3.3,-8.6,0.9,-0.6,.,.,.,.,.,.
c1ccc(-c2csc(Nc3cccnc3)n2)nc1,1.4,-1.0,56.7,.,61.1*,.,1.11,1.06,1.34,-15.4,-14.4,-5.6
CN(C)c1ccc(CNc2nc3cc(-c4ccc(F)cc4)sc3c(=O)n2C)cc1,-1.1,.,.,-6.1,76.6*,23.6,0.979,0.92,1.97,-2.6,-2.0,-26.1
c1ccc(CCNc2nc3ccccc3s2)cc1,-6.1,-11.7,.,5.3,55.3*,.,1.15,1.04,1.84,-8.6,-0.8,-23.5
COc1cc2ccccc2cc1C(=O)Nc1ccc(Br)cn1,1.0,9.6,62.5,8.9,86.1*,7.6,0.992,0.911,1.45,2.2,2.9,0.4
C=C(C)Cc1c(C)c(C#N)c2nc3ccccc3n2c1N1CCCCC1,-11.1,.,.,2.2,.,7.4,.,.,.,.,.,.
O=C(Nc1ccccc1C(F)(F)F)c1cc(-c2cccc(O)c2)on1,-0.4,.,67.5,-4.9,31.4,.,.,.,.,.,.,.

# Assay outcomes as filed in PubChem BioAssay.
